Laboratory results taken from PubChem BioAssay AID1224921 (Broad Institute, 2016).
About 350 (25%) of roughly 1,400 compounds were called active. Inconclusive results (about 2%) are left out. No rule for the calls is given here. The list is a sample of the results. Measured potencies and affinities stand elsewhere.

Experiment: inhibitors of Clostridioides difficile proliferation – 4-point retest, confirmation (AID 1224921);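 also: plate controls were DMSO wells for no effect and levofloxacin 16 µg/mL wells for full effect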
Details: Clostridioides difficile clinical isolate growth, OD600, 24 h, hits give low values; at 30 µM unless noted

Max activity, inactive:
C[C@H](CO)N1C[C@H](C)[C@@H](CN(C)Cc2ccc3c(c2)OCO3)Oc2c(NC(=O)Nc3ccc(C(F)(F)F)cc3)cccc2C1=O 43.3%, C[C@@H]1CN([C@H](C)CO)C(=O)c2cccc(NC(=O)Nc3ccc(C(F)(F)F)cc3)c2O[C@H]1CN(C)Cc1ccc2c(c1)OCO2 43.4% [at 8 µM], C[C@@H]1CN([C@@H](C)CO)C(=O)c2cccc(NC(=O)Nc3ccc(F)cc3)c2O[C@H]1CN(C)CC1CCCCC1 13.5% [at 8 µM], C[C@H](CO)N1C[C@H](C)[C@H](CN(C)C(=O)NC2CCCCC2)Oc2c(NC(=O)Nc3ccc(C(F)(F)F)cc3)cccc2C1=O 35.7% [at 1.95 µM], CCCC(=O)Nc1ccc2c(c1)OC[C@H](C)N(CCc1ccccc1)C[C@@H](C)[C@@H](OC)CN(C)C2=O -11.5% [at 0.5 µM], C[C@@H]1CN([C@@H](C)CO)C(=O)Cc2cc(N(C)C)ccc2O[C@H]1CN(C)Cc1ccc(-c2ccccc2)cc1 20.5% [at 8 µM], C#CCNC(=O)C1=C[C@H](c2cn(C(C)=O)c3ccccc23)C[C@H](OCc2ccc(CO)cc2)O1 -9.52% [at 0.5 µM], O=C(N[C@H]1C=C[C@@H](CC(=O)N2CCOCC2)O[C@@H]1CO)c1cccc(F)c1 -5.96%, C[C@@H]1CCCCO[C@H](CN(C)CC2CC2)[C@H](C)CN([C@@H](C)CO)C(=O)c2cc(NC(=O)Nc3cccc4ccccc34)ccc2O1 13.7%, CCc1cnc(N2[C@H](CO)[C@H](c3ccc(C#CC(C)C)cc3)[C@@H]2C#N)s1 17% [at 1.95 µM], CC(C)CC#Cc1ccc2c(c1)O[C@H](CN(C)Cc1cccnc1)[C@@H](C)CN([C@H](C)CO)S2(=O)=O 42.9%, CC(C)Cc1ccc(CN2CC[C@@H](NC(=O)c3ccccc3)C2)cc1 20.1% [at 8 µM], C[C@H](CO)N1C[C@H](C)[C@@H](CN(C)C(=O)Nc2ccc(C(F)(F)F)cc2)Oc2c(NC(=O)c3ccc(-c4nccs4)cc3)cccc2C1=O 7.84%, O=C(C[C@@H]1CC[C@H](NC(=O)Nc2cc(F)ccc2F)[C@H](CO)O1)NCc1ccc2c(c1)OCO2 4.18% [at 8 µM], O=C(NCC[C@@H]1CC[C@H](NC(=O)Nc2cc(F)ccc2F)[C@H](CO)O1)Nc1ccc(Cl)cc1 -10.4% [at 0.5 µM], CC(C)NC(=O)NCC[C@H]1CC[C@@H](NS(=O)(=O)c2ccc(Oc3ccccc3)cc2)[C@H](CO)O1 9.67%, O=S(=O)(NCC[C@H]1CC[C@H](NS(=O)(=O)c2ccccc2Cl)[C@H](CO)O1)c1ccc(Cl)cc1 10% [at 7.5 µM], CC(C)NC(=O)NCC[C@H]1CC[C@@H](NS(=O)(=O)c2ccc(Oc3ccccc3)cc2)[C@@H](CO)O1 13.9% [at 35 µM], Cc1ccc(S(=O)(=O)N[C@H]2CC[C@H](CCNS(=O)(=O)Cc3ccccc3)O[C@H]2CO)cc1 -13.6% [at 7.5 µM], CC(C)CC#Cc1ccc2c(c1)O[C@@H](CN(C)C(=O)c1ccccc1)[C@@H](C)CN([C@@H](C)CO)S2(=O)=O 35.1%, CC(=O)N(C)C[C@H]1Oc2ncc(-c3ccc(C#N)cc3)cc2C(=O)N([C@H](C)CO)C[C@H]1C -10.1% [at 1.95 µM], CO[C@H]1CN(C)C(=O)c2cc(NS(=O)(=O)c3cccc(F)c3)ccc2OC[C@H](C)N(Cc2cc(F)ccc2F)C[C@H]1C 7.97%, CCC(=O)Nc1ccc2c(c1)C(=O)N(C)C[C@@H](OC)[C@@H](C)CN(C(=O)CN1CCOCC1)[C@H](C)CO2 18.1%, CCCN1C[C@H](C)[C@H](OC)CN(C)C(=O)c2cc(NC(=O)c3cccc(OC)c3)ccc2OC[C@@H]1C -8.29% [at 0.5 µM], C[C@H](CO)N1C[C@H](C)[C@@H](CN(C)Cc2ccc3c(c2)OCO3)Oc2ccc(NC(=O)Nc3ccc4c(c3)OCO4)cc2C1=O -9.66% [at 8 µM], C[C@H](CO)N1C[C@H](C)[C@@H](CN(C)S(=O)(=O)CC(F)(F)F)OCc2ccccc2-c2c(n(C)c3ccccc23)C1=O 24.2%, CC(C)CC#Cc1ccc2c(c1)O[C@@H](CN(C)Cc1ccncc1)[C@H](C)CN([C@H](C)CO)S2(=O)=O 18.2% [at 8 µM], C[C@@H]1CN([C@@H](C)CO)S(=O)(=O)c2ccc(C#CCC3CCCC3)cc2O[C@H]1CN(C)C(=O)CC1CC1 -15.8% [at 1.95 µM], O=C(C[C@H]1CC[C@H](NC(=O)CCN2CCCCC2)[C@H](CO)O1)Nc1nccs1 -18.1% [at 8 µM], CC(=O)N(C)C[C@@H]1Oc2ncc(C#Cc3ccc(F)cc3)cc2C(=O)N([C@@H](C)CO)C[C@H]1C 24.8%, CCCNC(=O)N(C)C[C@H]1Oc2ncc(C#CCc3ccccc3)cc2C(=O)N([C@@H](C)CO)C[C@@H]1C 16.1%, COc1ccc(C#Cc2cnc3c(c2)C(=O)N([C@@H](C)CO)C[C@H](C)[C@@H](CN(C)CC2CCOCC2)O3)cc1 8.65% [at 8 µM], C[C@@H]1CN([C@@H](C)CO)C(=O)c2cc(C#CC3CCCCC3)cnc2O[C@H]1CN(C)Cc1cccnc1 21.1%, C[C@@H]1CN([C@@H](C)CO)C(=O)c2cc(C#CC3CCCCC3)cnc2O[C@@H]1CN(C)Cc1cccnc1 58.9%, C[C@H](O)C#Cc1cnc2c(c1)C(=O)N([C@@H](C)CO)C[C@H](C)[C@H](CN(C)Cc1ccc(-c3ccccc3)cc1)O2 31.6%, CCCN1C[C@@H](C)[C@@H](OC)CN(C)C(=O)c2cc(NC(=O)c3cccc(F)c3)ccc2OC[C@H]1C -11.3% [at 1.95 µM], CO[C@@H]1CN(C)C(=O)c2cc(NC(C)=O)ccc2OC[C@@H](C)N(C(=O)c2ccccn2)C[C@@H]1C -15.1% [at 8 µM], C[C@H]1CN([C@@H](C)CO)C(=O)Cc2cc(NS(=O)(=O)c3cccs3)ccc2O[C@@H]1CN(C)Cc1ccc(Cl)c(Cl)c1 33.5% [at 8 µM], COc1ccc(NC(=O)Nc2ccc3c(c2)[C@H]2C[C@H](CC(=O)N[C@@H](C)c4ccccc4)O[C@@H](CO)[C@H]2O3)cc1 -8.28% [at 2.1 µM], Cc1ccccc1S(=O)(=O)N1[C@H](CO)[C@@H](c2ccc(C#CC3CC3)cc2)[C@@H]1C#N 34.7%, COc1ccccc1C#Cc1ccc([C@H]2[C@@H](C#N)N(C(=O)C3CC3)[C@H]2CO)cc1 22.1% [at 8 µM], O=C(C[C@@H]1CC[C@@H](NC(=O)Nc2cc(F)ccc2F)[C@H](CO)O1)NCc1ccc2c(c1)OCO2 8.77%, C[C@@H]1CN([C@H](C)CO)C(=O)c2cc(NC(=O)Nc3cccc4ccccc34)ccc2O[C@@H](C)CCCCO[C@H]1CN(C)S(=O)(=O)c1cn(C)cn1 30.5% [at 35 µM], CO[C@@H]1CN(C)C(=O)c2cc(NS(=O)(=O)c3cn(C)cn3)ccc2OC[C@@H](C)N(Cc2ccc(C(F)(F)F)cc2)C[C@H]1C 43.6%, CO[C@@H]1CN(C)C(=O)c2ccc(NS(=O)(=O)c3cn(C)cn3)cc2OC[C@@H](C)N(Cc2ccc(C(F)(F)F)cc2)C[C@H]1C 35.5% [at 8 µM], CO[C@@H](CN(C)S(=O)(=O)c1ccc(C)cc1)[C@H](C)CN(C(=O)Nc1ccccc1F)[C@@H](C)CO -7.73% [at 8 µM], C[C@@H]1CCCCO[C@@H](CN(C)S(=O)(=O)c2cn(C)cn2)[C@H](C)CN([C@H](C)CO)C(=O)c2cc(NS(=O)(=O)c3ccccc3)ccc2O1 -10.5% [at 0.5 µM], CO[C@H]1CN(C)C(=O)c2cc(NC(=O)c3cccc(F)c3)ccc2OC[C@H](C)N(C(C)=O)C[C@@H]1C -4.07% [at 1.95 µM], C[C@@H]1CN([C@H](C)CO)S(=O)(=O)c2ccc(C3=CCCCC3)cc2O[C@@H]1CN(C)Cc1ccncc1 19.4%, COc1ccc(S(=O)(=O)Nc2ccc3c(c2)OC[C@@H](C)N(C)C[C@@H](C)[C@H](OC)CN(C)C3=O)cc1 -9.73% [at 1.95 µM], C[C@@H]1CN([C@H](C)CO)C(=O)Cc2cc(NS(C)(=O)=O)ccc2O[C@@H]1CN(C)Cc1ccc(-c2ccccc2)cc1 52.1%, O=C(C[C@@H]1C[C@@H]2c3cc(NC(=O)Nc4ccc(C(F)(F)F)cc4)ccc3O[C@@H]2[C@H](CO)O1)NCc1ccccn1 -9.23% [at 1.95 µM], CCCC(=O)Nc1ccc2c(c1)OC[C@@H](C)N(CCc1ccccc1)C[C@H](C)[C@H](OC)CN(C)C2=O -4.85% [at 1.95 µM], C[C@H](CO)N1C[C@H](C)[C@H](CN(C)Cc2cccnc2)Oc2cc(C3=CCCCC3)ccc2S1(=O)=O 37%, O=C(C[C@H]1C[C@H]2c3cc(NC(=O)Nc4ccc(F)cc4)ccc3O[C@H]2[C@@H](CO)O1)NC1CCCC1 -13.7% [at 8 µM], C[C@@H]1CN([C@H](C)CO)C(=O)c2ccccc2-c2ccccc2CO[C@@H]1CN(C)S(=O)(=O)c1ccsc1 12% [at 1.95 µM]
